Source: the supplement of paper PMC9262897, “Low-cost anti-mycobacterial drug discovery using engineered E. coli” (Nature Communications, 2022)
Counter-ions that a name gives are not always drawn. ± gives the standard deviation of the averaged measurements.

Experiments:
Test in all cases: growth (OD600 after 10 h); higher = more growth (less inhibition)
[1] = tested on: E. coli TESEC Alr+ wild-type control; settings: compound 0.1 mM; raw OD600 reference: median of DMSO wells 0.241, cell-free background 0.041
Procedure: (§1)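 TESEC Mtb Alr E. coli, or the Alr+ wild-type control, in 384-well plates with Prestwick library compounds at 0.1 mM and 1% DMSO, across arabinose induction levels of 1E3 to 1E7 nM. Growth is read as OD600 after 10 h at 37 °C in triplicate biological replicates.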

[2] = tested on: E. coli TESEC Mtb Alr; settings: compound 0.1 mM
Procedure: as §1

[3] = tested on: E. coli TESEC Mtb Asd; settings: compound 0.1 mM
Procedure: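 TESEC E. coli strains in which the native enzyme is deleted and replaced by arabinose-inducible Mtb Asd, DapB, CysH or TrpD, each grown in its selective medium. Strains were screened against the Prestwick library at 0.1 mM and 1% DMSO in 384-well format at low and high arabinose induction. Growth is read as OD600 after 10 h in triplicate.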

[4] = tested on: E. coli TESEC Alr+ wild-type control; settings: compound 0.1 mM; raw OD600 reference: median of DMSO wells 0.49, cell-free background 0.052
Procedure: (§2)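 TESEC Mtb Alr E. coli (ΔaraC ΔtolC ΔentC Δalr ΔdadX, arabinose-inducible Mtb Alr) or the Alr+ wild-type control strain, grown in defined M9-fructose medium without D-alanine in 96-well plates with Prestwick library compounds at 0.1 mM and 1% DMSO. Low Alr induction is 0.1 µM arabinose and high induction is 10 mM arabinose.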

[5] = tested on: E. coli TESEC Mtb Alr; settings: compound 0.1 mM; remark: listed apart in the source
Procedure: as §2

[6] = arabinose 1000 nM, raw OD600 reference: median of DMSO wells 0.294, cell-free background 0.041
[7] = arabinose 10000 nM, raw OD600 reference: median of DMSO wells 0.264, cell-free background 0.041
[8] = arabinose 100000 nM, raw OD600 reference: median of DMSO wells 0.201, cell-free background 0.041
[9] = arabinose 1000000 nM, raw OD600 reference: median of DMSO wells 0.193, cell-free background 0.041
[10] = arabinose 10000000 nM, raw OD600 reference: median of DMSO wells 0.146, cell-free background 0.041
[11] = arabinose induction (level): High, raw OD600 reference: median of DMSO wells 0.331, cell-free background 0.041
[12] = arabinose induction (level): Low, raw OD600 reference: median of DMSO wells 0.417, cell-free background 0.041
[13] = arabinose 100 nM, raw OD600 reference: median of DMSO wells 0.413, cell-free background 0.052
[14] = arabinose 10000000 nM, raw OD600 reference: median of DMSO wells […], cell-free background 0.052

Structure (SMILES) | growth [1] | growth [2, 6] | growth [2, 7] | growth [2, 8] | growth [2, 9] | growth [2, 10] | growth [3, 11] | growth [3, 12] | growth [4] | growth [5, 13] | growth [5, 14]
O=c1[nH]c(=O)n([C@H]2C[C@H](O)[C@@H](CO)O2)cc1C(F)(F)F [Trifluridine] | 0.194 ± 0.02 | 0.213 ± 0.049 | 0.0994 ± 0.0099 | 0.121 ± 0.0045 | 0.082 ± 0.0069 | 0.135 ± 0.0027 | 0.13 ± 0.0033 | 0.203 ± 0.0098 | 0.476 ± 0.016 | 0.077 ± 0.0037 | 0.129 ± 0.023
CC(C)(C)NCC(O)COc1cccc2c1CCC(=O)N2 (configuration not stated) [Carteolol hydrochloride] | 0.236 ± 0.0081 | 0.285 ± 0.02 | 0.2521 ± 0.002 | 0.197 ± 0.043 | 0.181 ± 0.0071 | 0.143 ± 0.0038 | 0.222 ± 0.024 | 0.349 ± 0.1 | 0.649 ± 0.043 | 0.405 ± 0.009 | 0.334 ± 0.0046
Clc1cnccn1 [2-Chloropyrazine] | 0.241 ± 0.011 | 0.03733 ± 0.00025 | 0.0408 ± 0.0011 | 0.11 ± 0.0059 | 0.112 ± 0.0027 | 0.196 ± 0.0073 | 0.245 ± 0.034 | 0.307 ± 0.049 | 0.586 ± 0.067 | 0.4217 ± 0.0015 | 0.325 ± 0.0083
CCC(C)(CN(C)C)OC(=O)c1ccccc1 (configuration not stated) [Amyleine hydrochloride] | 0.233 ± 0.0066 | 0.252 ± 0.052 | 0.266 ± 0.0091 | 0.183 ± 0.011 | 0.173 ± 0.0043 | 0.142 ± 0.0057 | 0.26 ± 0.076 | 0.435 ± 0.058 | 0.586 ± 0.017 | 0.411 ± 0.0066 | 0.333 ± 0.021
CC(=O)OCC(=O)[C@@]12N=C(C)O[C@@H]1C[C@H]1[C@@H]3CCC4=CC(=O)C=C[C@]4(C)[C@H]3[C@@H](O)C[C@@]12C [Deflazacort] | 0.151 ± 0.011 | 0.213 ± 0.009 | 0.256 ± 0.0029 | 0.193 ± 0.02 | 0.168 ± 0.0053 | 0.1533 ± 0.00035 | 0.323 ± 0.083 | 0.396 ± 0.032 | 0.48 ± 0.068 | 0.394 ± 0.0082 | 0.347 ± 0.0046
COC(=O)Nc1nc2cc(C(=O)c3cccs3)ccc2[nH]1 [Nocodazole] | 0.251 ± 0.0038 | 0.292 ± 0.018 | 0.269 ± 0.0045 | 0.211 ± 0.0085 | 0.185 ± 0.0053 | 0.142 ± 0.0038 | 0.345 ± 0.023 | 0.415 ± 0.034 | 0.465 ± 0.044 | 0.419 ± 0.0079 | 0.382 ± 0.044
CC(=O)[C@@]1(O)CC[C@H]2[C@@H]3C[C@H](C)C4=CC(=O)C=C[C@]4(C)[C@@]3(F)[C@@H](O)C[C@@]21C [Fluorometholone] | 0.235 ± 0.021 | 0.308 ± 0.011 | 0.248 ± 0.011 | 0.2 ± 0.018 | 0.13 ± 0.007 | 0.153 ± 0.0031 | 0.457 ± 0.013 | 0.428 ± 0.019 | 0.447 ± 0.013 | 0.423 ± 0.007 | 0.334 ± 0.049
CC(C)(C(=O)c1cccnc1)c1cccnc1 [Metyrapone] | 0.246 ± 0.0034 | 0.311 ± 0.017 | 0.273 ± 0.0073 | 0.198 ± 0.0061 | 0.2 ± 0.017 | 0.1411 ± 0.00086 | 0.317 ± 0.017 | 0.428 ± 0.0064 | 0.637 ± 0.095 | 0.409 ± 0.013 | 0.3383 ± 0.0029
c1ccc2c(c1)CCCc1cc(NCCN3CCOCC3)nnc1-2 | 0.215 ± 0.0088 | 0.285 ± 0.013 | 0.278 ± 0.0085 | 0.17 ± 0.029 | 0.149 ± 0.0053 | 0.133 ± 0.0058 | 0.194 ± 0.055 | 0.477 ± 0.044 | 0.4846 ± 0.0026 | 0.4087 ± 0.0033 | 0.328 ± 0.03
CN[C@@H]1[C@@H](O[C@H]2O[C@H](CO)[C@@H](N)[C@H](O)[C@H]2O)OC2C[C@@H](N)[C@@H](O[C@H]3[C@H](O)[C@@H](O)[C@H](N)C[C@@H]3N)OC2[C@@H]1O (some centres not stated) [Apramycin] | 0.0408 ± 0.00099 | 0.045 ± 0.0037 | 0.03913 ± 0.00032 | 0.0442 ± 0.00091 | 0.0395 ± 0.0018 | 0.05653 ± 0.00029 | 0.0487 ± 0.0014 | 0.0476 ± 0.0012 | 0.0798 ± 0.0039 | 0.0841 ± 0.008 | 0.133 ± 0.069
Nc1cc(-c2ccncc2)c[nH]c1=O [Amrinone] | 0.237 ± 0.0081 | 0.308 ± 0.015 | 0.277 ± 0.017 | 0.193 ± 0.012 | 0.188 ± 0.0077 | 0.162 ± 0.008 | 0.463 ± 0.012 | 0.385 ± 0.074 | 0.446 ± 0.027 | 0.38 ± 0.043 | 0.362 ± 0.026
Cc1ccc(/C(=C\CN2CCCC2)c2ccccn2)cc1 [Triprolidine hydrochloride] | 0.223 ± 0.0078 | 0.27 ± 0.014 | 0.257 ± 0.0035 | 0.213 ± 0.017 | 0.176 ± 0.0043 | 0.141 ± 0.005 | 0.264 ± 0.029 | 0.427 ± 0.05 | 0.464 ± 0.026 | 0.41 ± 0.0077 | 0.368 ± 0.019
